For assay [1], the target named is Lysosomal acid glucosylceramidase (Homo sapiens) (UniProt P04062). Briefly: Glucocerebrosidase-p2 (AID 348; in the data active = potency below about 10 µM; note: potency is the fitted concentration of half-maximal effect). The conditions noted are these: purified GBA, blue fluorogenic substrate, 40 min. The method, boiled down: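 Normal human glucocerebrosidase (0.2 nM) with blue fluorogenic substrate (80 uM final) in citrate/phosphate pH 5.9 with 10mM sodium taurocholate, 0.01% tween-20; 40 min RT, NaOH/glycine stop; fluorescence Ex 365/Em 440; AC50 from a titration from 0.6 nM upwards.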
Sequence of Lysosomal acid glucosylceramidase (Homo sapiens) (P04062 whole entry, looked up): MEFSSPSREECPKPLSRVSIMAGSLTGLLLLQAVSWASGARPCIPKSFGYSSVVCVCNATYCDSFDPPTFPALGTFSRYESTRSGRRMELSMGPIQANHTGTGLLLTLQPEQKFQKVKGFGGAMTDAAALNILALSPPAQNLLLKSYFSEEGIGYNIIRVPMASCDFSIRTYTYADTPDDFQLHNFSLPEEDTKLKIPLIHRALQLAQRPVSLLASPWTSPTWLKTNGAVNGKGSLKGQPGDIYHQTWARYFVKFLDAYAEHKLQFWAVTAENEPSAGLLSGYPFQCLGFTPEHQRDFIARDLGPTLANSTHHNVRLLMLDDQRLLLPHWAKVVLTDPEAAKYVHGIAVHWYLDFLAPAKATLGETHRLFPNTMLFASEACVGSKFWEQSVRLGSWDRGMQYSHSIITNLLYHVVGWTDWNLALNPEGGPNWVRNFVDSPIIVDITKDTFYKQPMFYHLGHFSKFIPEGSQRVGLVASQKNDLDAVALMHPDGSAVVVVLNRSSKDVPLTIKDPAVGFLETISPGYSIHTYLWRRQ

A short description of assay [2]: AP1 Signaling Pathway (AID 357).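 Note: ME-180 reporter cells stimulated with EGF at its EC50 level; % is set by controls: 0 for no effect and ±100 for the full control effect.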 The conditions noted are these: ME-180 AP-1-bla reporter, EGF-induced, beta-lactamase ratio, 5 h; at 7.69 µM (top of the series) unless noted. The method, boiled down: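 Modulation of EGF-driven AP-1 transcription was assessed with a beta-lactamase reporter in ME-180 cells. Compound and EC50 EGF were co-incubated 5 hours at 37 °C before 2.5-hour CCF4 loading at room temperature and dual-emission reading.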

In assay [3] the target is Cytochrome P450 1A2 (Homo sapiens) (UniProt P05177). The assay can be described thus: p450-cyp1a2 (AID 410; calls by dose curve; note: potency is the fitted concentration of half-maximal effect;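 for activity change, negative = inhibition: -100% = full effect of reference inhibitor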). The conditions noted are these: recombinant CYP1A2, luciferin-ME demethylation, luminescence; series mostly up to 57 µM. The procedure, abridged: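 Luminescent demethylation readout: Luciferin-ME (100uM, equal to Km) turned over by 20nM CYP1A2 for 60 min at room temperature after NADPH regeneration addition, following 10 min compound preincubation. Normalization used 57 uM furafylline as full inhibition.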
Sequence of Cytochrome P450 1A2 (Homo sapiens) (P05177 whole entry, looked up): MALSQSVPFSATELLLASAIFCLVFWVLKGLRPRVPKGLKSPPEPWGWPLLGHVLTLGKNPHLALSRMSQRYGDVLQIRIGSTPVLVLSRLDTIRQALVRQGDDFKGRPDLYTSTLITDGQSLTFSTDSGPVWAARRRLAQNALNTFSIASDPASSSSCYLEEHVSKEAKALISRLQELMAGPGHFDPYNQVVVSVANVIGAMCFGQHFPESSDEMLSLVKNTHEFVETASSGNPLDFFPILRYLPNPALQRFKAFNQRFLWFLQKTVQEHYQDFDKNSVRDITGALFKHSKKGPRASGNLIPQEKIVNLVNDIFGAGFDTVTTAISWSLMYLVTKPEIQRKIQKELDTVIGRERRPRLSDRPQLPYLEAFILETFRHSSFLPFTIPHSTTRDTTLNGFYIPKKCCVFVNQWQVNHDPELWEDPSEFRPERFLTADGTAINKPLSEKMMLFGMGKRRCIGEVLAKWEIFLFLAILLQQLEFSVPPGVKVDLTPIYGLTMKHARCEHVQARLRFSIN

The nature of assay [4]: NFAT Signaling Pathway (AID 444).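 Note: carbachol stimulus at about its EC50 of 1 µM final; % is set by controls: 0 for no effect and ±100 for the full control effect.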 The conditions noted are these: Jurkat NFAT-bla M1, carbachol, beta-lactamase ratio, 5 h; at 7.69 µM (top of the series) unless noted. The method, boiled down:
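Read-out: CCF4 FRET ratio (460 nm/530 nm) after 1 h RT dye loading, used for %activity and AC50 from titration series. Cells: Jurkat NFAT-β-lactamase/M1 line, treated with compound plus 1 uM carbachol for 5 h, 37 °C.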

The nature of assay [5]: Stat Signaling Pathway (AID 446).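 Note: ME-180 cervical cancer cells given 40 pM IL-6 alongside compound; SIE-controlled beta-lactamase reporter measured as 460/530 nm FRET emission ratio; % is set by controls: 0 for no effect and ±100 for the full control effect.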 The settings on record: ME-180 SIE beta-lactamase reporter, IL-6 stimulated, 5 h; at 7.69 µM (top of the series) unless noted. The method, boiled down: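 Overnight-plated ME-180 cells bearing a STAT Inducible Element beta-lactamase reporter; 5 h co-exposure to compound and 40 pM IL-6; values normalized to 300 pM IL-6 and 125 nM JAK inhibitor controls.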

Assay [6] deals with Glucocorticoid receptor (Homo sapiens) (UniProt P04150). Briefly: GR-EFC Redistribution (AID 451; calls by dose curve; note: potency is the fitted concentration of half-maximal effect). The conditions noted are these: CHO-K1 GR-EFC translocation, beta-gal luminescence, 2 h. The method, boiled down:
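Translocation of GR-ED fusion to nuclear EA restores b-gal, read by luminescence after 1 h room-temperature detection. Engineered CHO-K1 biosensor cells, 1,000/well, exposed 2 h at 37 C to titrations up to 46 uM final.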

Assay [7] addresses Mitogen-activated protein kinase 10 (Mus musculus) (UniProt Q61831). Briefly: JNK3 AlphaScreen Assay (AID 530).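 Note: kinase came from lysate of stimulated human HepG2 cells; signal reports phosphorylation of biotinylated GST-cJun 1-79 at Ser73 with 10 µM ATP; % is set by controls: 0 for no effect and ±100 for the full control effect.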 The conditions noted are these: JNK3 lysate, c-Jun phosphorylation; series mostly up to 57.1 µM. The procedure, abridged: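 qHTS titrations with 15 min compound pre-incubation before adding ATP (10 uM final). Read-out: AlphaScreen of Ser73-phosphorylated biotin-GST-cJun using HepG2 lysate JNK3 activated by IL-1β and TNFα.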

In assay [8] the target is 3',5'-cyclic-AMP phosphodiesterase 4B (Homo sapiens) (UniProt Q07343). The assay can be described thus: qHTS Assay for Inhibitors of PDE-IV (AID 607; active = well fitted activation curve with a large enough effect in the main read-out, with a control signal flat, not every such curve was filed as active; note: % of control where 0% means no effect). The conditions noted are these: HEK293 ACTOne CNG channel cells, membrane potential fluorescence; series mostly up to 22.9 µM. The procedure, abridged:
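Live HEK293 cells with a modified cyclic nucleotide-gated (CNG) channel report intracellular cAMP via membrane-potential dye fluorescence (ex 535/em 590 nm). Endogenous PDE-IV was targeted. Compounds were tested at up to 22.9 uM final; RO 20-1724 100 uM served as control.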
A general note: qHTS replaces the single test concentration by a dilution series.

Assay [9] addresses Cytochrome P450 3A4 (Homo sapiens) (UniProt P08684). The assay can be described thus: qHTS Assay for Inhibitors and Substrates of Cytochrome P450 3A4 (AID 884; active = well fitted curve in the direction sought with a large enough effect; an effect the other way counts as inactive or inconclusive; note: % is set by controls: 0 for no effect and ±100 for the full control effect; nearly all actives have a fitted effect of over 50% in size). The settings on record: recombinant CYP3A4, Luciferin-PPXE luminescence; series mostly up to 57.1 µM. The procedure, abridged: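 Luminescent readout of luciferin produced by CYP3A4 (20 nM) dealkylation of Luciferin-PPXE, 25 uM (its KM). NADPH-driven reaction ran 60 min at RT after 10 min compound preincubation; data scaled to 57 uM ketoconazole as 100% inhibition.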

A short description of assay [10]: Primary qHTS for small molecule stabilizers of the endoplasmic reticulum resident proteome: Secreted ER Calcium Modulated Protein (SERCaMP) assay (AID 1508630; active = well fitted curve in the direction sought with a large enough effect; an effect the other way counts as inactive or inconclusive; note: % is set by controls: 0 for no effect and ±100 for the full control effect). The conditions noted are these: SH-SY5Y GLuc-SERCaMP (Gaussia luciferase released on ER calcium loss) secretion, thapsigargin, luminescence; series mostly up to 38.4 µM. The procedure, abridged:
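The SH-SY5Y reporter protocol was run at 3 concentrations up to 38.3 uM (primary) or 11 concentrations (follow-up): 16 h compound, 100 nM thapsigargin for 4 h, then extracellular luciferase luminescence.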

The target of assay [11] is Cytochrome P450 2C9 (Homo sapiens) (UniProt P11712). The assay can be described thus: qHTS Assay for Inhibitors and Substrates of Cytochrome P450 2C9 (AID 883; active = well fitted curve in the direction sought with a large enough effect; an effect the other way counts as inactive or inconclusive; note: % is set by controls: 0 for no effect and ±100 for the full control effect; nearly all actives have a fitted effect of over 60% in size). The settings on record: recombinant CYP2C9, luciferin-H luminescence, 60 min; series mostly up to 57.1 µM. The method, boiled down:
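Luminescent read-out of deoxyluciferin hydroxylation, normalized to 57uM sulphaphenazole (AC100). Reaction: 10nM enzyme, 100uM Luciferin-H (equal to KM), 25mM KPO4, 10 min compound preincubation, then 60 min with NADPH regeneration, both at 37C.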

Assay [12] has as its target Cytochrome P450 3A4 (Homo sapiens) (UniProt P08684). Briefly: qHTS Assay for Activators of Cytochrome P450 3A4 (AID 885; active = well fitted curve in the direction sought with a large enough effect; an effect the other way counts as inactive or inconclusive; note: nearly all actives have a fitted effect of over 65% in size; note: potency is the fitted concentration of half-maximal effect). The conditions noted are these: recombinant CYP3A4, Luciferin-PPXE luminescence, 60 min; series mostly up to 57.1 µM. The method, boiled down: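 Using 20nM recombinant human CYP3A4 in potassium phosphate (200mM), substrate Luciferin-PPXE at 25uM, luminescent luciferin detection followed a 60-min RT NADPH reaction; data scaled to 57 uM ketoconazole.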

Assay [13] in a line: qHTS Assay for Identification of Small Molecule Agonists for Hypoxia Response Element Signaling Pathway (AID 914; active = well fitted activation curve with a large enough effect in the signal ratio, with a control signal flat, not every such curve was filed as active; the % refers to the signal ratio; note: % of control where 0% means no effect). The conditions noted are these: ME-180 (cervical carcinoma) HRE-bla reporter, beta-lactamase ratio, CoCl2, 17 h; activation: hits give high values. The method, boiled down:
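HRE-bla ME-180 cells with beta-lactamase reporter under hypoxia response element, compounds with EC50 CoCl2 for 17 hours at 37 C. CCF4 substrate, 460nm/530nm emission ratio gave %Activity; AC50 from titration series.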

These results are taken from PubChem BioAssay (NCATS).

Unmarked numbers belong to inactive results. Inconclusive results are not listed. Active and inactive are the calls of the source. Unless noted, calls come from the whole dose curve; as a rule, active = well fitted curve in either direction with a large enough effect (not every such curve was filed as active); inconclusive = small, poorly fitted or top-dose-only effect, or another doubt; inactive = flat fitted curve, though single readings scatter.

Sequence of Glucocorticoid receptor (Homo sapiens) (P04150 whole entry, looked up, the tested form may be a part): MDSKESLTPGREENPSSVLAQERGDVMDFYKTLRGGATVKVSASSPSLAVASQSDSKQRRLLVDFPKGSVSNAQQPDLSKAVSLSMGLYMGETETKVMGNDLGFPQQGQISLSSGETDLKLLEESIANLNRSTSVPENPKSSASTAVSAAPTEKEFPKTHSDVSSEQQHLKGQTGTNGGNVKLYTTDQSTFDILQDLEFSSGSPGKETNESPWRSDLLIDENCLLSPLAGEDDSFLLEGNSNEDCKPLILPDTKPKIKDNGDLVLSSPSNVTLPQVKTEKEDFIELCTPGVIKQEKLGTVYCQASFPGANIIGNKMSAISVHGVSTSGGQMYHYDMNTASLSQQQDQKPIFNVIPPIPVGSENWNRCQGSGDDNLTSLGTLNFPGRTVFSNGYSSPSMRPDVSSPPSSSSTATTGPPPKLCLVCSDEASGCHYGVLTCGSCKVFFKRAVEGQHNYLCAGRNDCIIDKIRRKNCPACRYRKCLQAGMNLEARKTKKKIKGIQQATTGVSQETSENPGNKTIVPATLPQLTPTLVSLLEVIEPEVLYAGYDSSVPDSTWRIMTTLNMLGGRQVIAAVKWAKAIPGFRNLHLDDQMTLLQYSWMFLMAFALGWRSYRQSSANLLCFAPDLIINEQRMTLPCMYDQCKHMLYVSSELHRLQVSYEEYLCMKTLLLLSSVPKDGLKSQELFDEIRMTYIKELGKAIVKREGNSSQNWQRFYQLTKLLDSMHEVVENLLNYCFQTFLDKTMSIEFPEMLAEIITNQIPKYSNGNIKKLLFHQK
Sequence of Cytochrome P450 3A4 (Homo sapiens) (P08684 whole entry, looked up): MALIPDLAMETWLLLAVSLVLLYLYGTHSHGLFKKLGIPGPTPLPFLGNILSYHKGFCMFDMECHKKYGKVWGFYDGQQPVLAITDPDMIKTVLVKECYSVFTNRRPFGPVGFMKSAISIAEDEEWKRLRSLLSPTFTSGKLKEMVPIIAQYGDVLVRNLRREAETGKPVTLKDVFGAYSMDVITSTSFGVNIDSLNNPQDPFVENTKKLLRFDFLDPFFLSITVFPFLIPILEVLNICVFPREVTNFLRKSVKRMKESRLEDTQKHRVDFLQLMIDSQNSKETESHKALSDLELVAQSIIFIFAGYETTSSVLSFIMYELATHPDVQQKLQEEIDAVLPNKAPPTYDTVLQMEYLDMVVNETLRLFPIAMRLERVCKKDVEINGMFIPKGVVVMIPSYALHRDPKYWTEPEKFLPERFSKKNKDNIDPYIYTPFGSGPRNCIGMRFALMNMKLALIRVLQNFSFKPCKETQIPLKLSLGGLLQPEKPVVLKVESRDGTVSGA
Sequence of 3',5'-cyclic-AMP phosphodiesterase 4B (Homo sapiens) (Q07343 whole entry, looked up): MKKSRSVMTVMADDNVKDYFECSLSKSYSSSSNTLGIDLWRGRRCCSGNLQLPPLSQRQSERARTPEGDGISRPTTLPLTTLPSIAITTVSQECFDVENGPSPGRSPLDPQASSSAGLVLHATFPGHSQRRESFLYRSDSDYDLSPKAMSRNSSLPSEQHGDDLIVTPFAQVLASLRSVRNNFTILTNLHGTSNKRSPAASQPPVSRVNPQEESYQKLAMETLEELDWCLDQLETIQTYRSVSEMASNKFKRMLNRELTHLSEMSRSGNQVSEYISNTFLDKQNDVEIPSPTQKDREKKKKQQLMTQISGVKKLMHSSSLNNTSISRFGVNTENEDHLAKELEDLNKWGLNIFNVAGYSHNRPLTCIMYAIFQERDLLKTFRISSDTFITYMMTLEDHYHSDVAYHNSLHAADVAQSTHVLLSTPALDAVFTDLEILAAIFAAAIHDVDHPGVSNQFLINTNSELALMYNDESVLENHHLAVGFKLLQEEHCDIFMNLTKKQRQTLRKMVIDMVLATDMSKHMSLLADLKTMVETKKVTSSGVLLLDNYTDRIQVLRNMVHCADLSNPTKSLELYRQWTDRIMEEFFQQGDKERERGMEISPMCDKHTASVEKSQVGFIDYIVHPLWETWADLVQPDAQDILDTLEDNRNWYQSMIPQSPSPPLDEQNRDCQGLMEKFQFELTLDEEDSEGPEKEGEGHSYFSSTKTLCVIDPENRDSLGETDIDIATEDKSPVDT
Sequence of Cytochrome P450 2C9 (Homo sapiens) (P11712 whole entry, looked up): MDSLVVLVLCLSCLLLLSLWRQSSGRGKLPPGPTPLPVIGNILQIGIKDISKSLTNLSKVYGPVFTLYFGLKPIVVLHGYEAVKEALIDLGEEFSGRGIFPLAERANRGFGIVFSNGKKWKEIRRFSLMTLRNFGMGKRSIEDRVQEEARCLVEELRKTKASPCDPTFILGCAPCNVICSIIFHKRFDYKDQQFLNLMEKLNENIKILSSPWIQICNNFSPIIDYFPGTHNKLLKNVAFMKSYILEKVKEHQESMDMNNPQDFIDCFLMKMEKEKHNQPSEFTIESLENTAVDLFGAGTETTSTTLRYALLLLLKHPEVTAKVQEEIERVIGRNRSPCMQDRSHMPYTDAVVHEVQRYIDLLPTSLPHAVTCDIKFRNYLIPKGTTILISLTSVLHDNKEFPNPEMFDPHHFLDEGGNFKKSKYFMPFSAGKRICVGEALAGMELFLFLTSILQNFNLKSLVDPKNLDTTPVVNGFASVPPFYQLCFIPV

With `O=C(Nc1cccc(F)c1)N1CCC2(CC1)CCN(C(=O)c1ccco1)CC2`, the Potency in [1] is more than 11.4 µM; in assay [6], more than 46 µM. In addition, the activity change, negative = inhibition in assay [2] was -3.88%; in assay [4] it was 4.6%. Besides, the Potency result in assay [3], in assay [7], in [8] and in assay [9] was “inactive” each time. In [5], the activity, negative = inhibition is 4.97%. Further, the result in assay [10] was inactive.

For the compound `O=C(c1cnccn1)N1CCC2(CC1)CCN(c1ncccn1)CC2`, the Potency is more than 11.4 µM in [1] and more than 46 µM in assay [6]. For the same compound, the activity change, negative = inhibition in [2] was -5.54%; in assay [4] it was 6.93%. Moreover, the Potency entry in [3], in assay [7], in assay [8] and in [9] was “inactive” in each case. Further, the activity, negative = inhibition in [5] is -9.82%. For the same compound, the outcome in assay [10] was inactive.

As for `COc1ccc(NC(=O)N2CC[C@@]3(CCCN(C(=O)c4c(C)noc4C)C3)C2)cc1`, the Potency was more than 11.4 µM in assay [1] and more than 46 µM in assay [6]. Further, the activity change, negative = inhibition was -9.74% in [2] and -10.6% in assay [4]. For the same compound, the Potency result in assay [3], in [7], in [8], in assay [11] and in assay [12] was “inactive” throughout. The activity, negative = inhibition in [5] is -10.2%. In addition, the activation in [13] was -0.633%. In addition, in assay [10], the outcome was inactive.

As for `COCC(=O)N1CCC2(CC1)CN(Cc1ccccc1OC)C2`, the results for the Potency in assay [1] and in assay [6] were more than 11.4 µM and more than 46 µM, respectively. Besides, the activity change, negative = inhibition in assay [2] is -2.68%; in assay [4], 9.66%. For the same compound, the Potency entry in [3], in assay [7] and in assay [8] was “inactive” throughout. The activity, negative = inhibition in [5] is 14.6%. Also, the result in [10] was inactive.

Consider `O=C(c1cnccn1)N1CCC2(CC1)CCN(c1ccccc1)CC2`, for which the Potency is more than 11.4 µM in [1] and more than 46 µM in assay [6]. Also, the values for the activity change, negative = inhibition in [2] and in assay [4] were -3.01% and 9.49%, respectively. Besides, the Potency entry in assay [3], in assay [7], in assay [8] and in [9] was “inactive” throughout. For the same compound, the activity, negative = inhibition in [5] is -24.3%. Moreover, the result in assay [10] was inactive.

Consider `Cc1noc(C)c1C(=O)N1CCC2(CCN(Cc3nccs3)CC2)CC1`, for which the Potency was more than 11.4 µM in [1], 12.6 µM (active) in assay [3] and more than 46 µM in assay [6]. In addition, the activity change, negative = inhibition in [2] is 11.4%; in [4], -0.611%. In addition, in [5], the activity, negative = inhibition was 11.5%. Moreover, the Potency result in assay [7] and in [8] was “inactive” throughout. Moreover, in assay [10], the result was inactive.

For the compound `O=C(c1cnccn1)N1CCC2(CC1)CN(Cc1nccs1)C2`, the Potency was more than 11.4 µM in assay [1] and more than 46 µM in assay [6]. Besides, the activity change, negative = inhibition in assay [2] is -5.34%; in assay [4], -5.05%. The Potency entry in [3], in [7] and in [8] was “inactive” each time. Besides, the activity, negative = inhibition in assay [5] is -2.27%. In assay [10], the result was inactive.

In the case of `O=C(c1cccc(F)c1)N1CCC2(CC1)CCN(c1ncccn1)CC2`, the Potency was more than 11.4 µM in assay [1], 10 µM (active) in [3], more than 46 µM in assay [6] and 7.94 µM (active) in assay [12]. In addition, the activity change, negative = inhibition in assay [2] is -6.18%; in assay [4], 2.49%. For the same compound, the activity, negative = inhibition in assay [5] is -11.5%. Moreover, the Potency entry in assay [7], in assay [8] and in assay [9] was “inactive” in each case. Besides, the outcome in assay [10] was inactive.
